PubChem BioAssay (NCATS)
Records with an inconclusive call do not appear. Active and inactive are the calls of the source. Unless noted, the call rests on the fitted dose curve; in most records, active means well fitted curve in the direction sought with a large enough effect; inconclusive means small, poorly fitted or top-dose-only effect, or another doubt; inactive means no such curve, though single readings can be large; an effect the other way counts as inactive or inconclusive.

Tests used:
[1] = biological target: Atrial natriuretic peptide receptor 1 (Homo sapiens) (UniProt P16066); assay: Natriuretic polypeptide receptor (hNpr1) antagonism - Pilot screen (AID 1347049; calls by dose curve;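 further: agonist-evoked cGMP luminescence read 20 min after hNppA addition; series mostly up to about 58 µM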)
Outline: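 HEK293 cells co-expressing hNpr1 and the GloSensor pGS-40F cGMP luciferase sensor were preloaded with 2% GloSensor reagent for 2 h. Compounds were added for 30 min at room temperature, then cells were stimulated with 0.1 nM hNppA for 20 min before luminescence readout.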

[2] = NS1 protein of Zika virus - qHTS assay to identify small molecule inhibitors in human HEK 293 cells (AID 1347053); further: series mostly up to about 46 µM; nearly all actives have a fitted effect of over 55% in size
Outline: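 HEK 293 cells pretreated with compound for 1 h, then infected with ZIKV MR766 (MOI 0.5) for 24 h at 37 C. NS1 detected by TR-FRET with two anti-NS1 antibodies; normalized to uninfected (0%) and infected (100%) wells.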

[3] = biological target: T1, Tyrosine-protein phosphatase non-receptor type substrate 1 (Homo sapiens) + Leukocyte surface antigen CD47 (Homo sapiens) (UniProt P78324+Q08722); assay: CD47-SIRPalpha protein protein interaction - LANCE assay qHTS validation (AID 1347057; active means well fitted curve in the direction sought with a large enough effect in the signal ratio, with a control signal flat, not every such curve was filed as active; the % refers to the signal ratio; further: series mostly up to about 38 µM)
Outline: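 First, His-tagged CD47 and Eu-labelled anti-His antibody met the compound for 30 min; next, site-specifically biotinylated SIRPalpha was added for 30 min; finally streptavidin-APC was added before reading the TR-FRET ratio.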

[4] = biological target: T1, Tyrosine-protein phosphatase non-receptor type substrate 1 (Homo sapiens) + Leukocyte surface antigen CD47 (Homo sapiens); assay: CD47-SIRPalpha protein protein interaction - HTRF assay qHTS validation (AID 1347058; active means well fitted curve in the direction sought with a large enough effect in the signal ratio, not every such curve was filed as active; the % refers to the signal ratio; further: series mostly up to about 38 µM)
Outline: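 TR-FRET read (Ch1/Ch2 ratio) of soluble extracellular CD47 and Avi-biotinylated SIRPalpha domains in PBS pH 7.4 with 0.05% IGEPAL; 7-point compound titration. Sequential 30 min room-temperature steps; non-biotinylated SIRPalpha as control inhibitor.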

[5] = biological target: T1, Tyrosine-protein phosphatase non-receptor type substrate 1 (Homo sapiens) + Leukocyte surface antigen CD47 (Homo sapiens); assay: CD47-SIRPalpha protein protein interaction - Alpha assay qHTS validation (AID 1347059);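 further: bead proximity luminescence from CD47 binding SIRPalpha after compound preincubation with SIRPalpha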
Outline: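 Soluble extracellular domains: Avi-tag biotinylated SIRPalpha (25 nM) preincubated 30 min RT with compound, then 6His-CD47 (12.5 nM) 30 min; Ni-NTA acceptor and streptavidin donor beads (10 ug/mL) 30 min, AlphaScreen read. PBS pH 7.4, 0.05% IGEPAL.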

[6] = biological target: Parathyroid hormone/parathyroid hormone-related peptide receptor (Homo sapiens) (UniProt Q03431); assay: qHTS for PTHR1 Agonists: Optimization Screen against the NCGC LOPAC library (AID 1347079);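 further: GloSensor cAMP luminescence in HEK-293 GP2 cells expressing human PTHR1 with IBMX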
Outline: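 Agonist readout: GloSensor cAMP luminescence, read after 15 min at room temperature. HEK-293-derived GP2 line carries PTHR1; compounds tested as a titration for 1 hr at 37C in presence of IBMX. M-PTH (1-15) served as control.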

[7] = qHTS for Inhibitors of the Functional Ribonucleoprotein Complex (vRNP) of Lassa (LASV) Arenavirus: LASV Primary Screen - GLuc reporter signal (AID 1347082; calls by dose curve; tested in HEK293 reporter line; further: series mostly up to about 57 µM; nearly all actives have a fitted effect of over 60% in size)
[8] = qHTS for Inhibitors of the Functional Ribonucleoprotein Complex (vRNP) of Lassa (LASV) Arenavirus: Viability assay - alamar blue signal for LASV Primary Screen (AID 1347083; calls by dose curve; tested in HEK293 reporter line; further: series mostly up to about 57 µM; nearly all actives have a fitted effect of over 80% in size)
[9] = qHTS for Inhibitors of the Functional Ribonucleoprotein Complex (vRNP) of Lymphocytic Choriomeningitis Arenaviruses (LCMV): Viability assay - alamar blue signal for LCMV Primary Screen (AID 1347085; calls by dose curve; tested in HEK293 reporter line; further: series mostly up to about 57 µM; nearly all actives have a fitted effect of over 80% in size)
[10] = biological target: Nucleoprotein (Lymphocytic choriomeningitis virus (strain Armstrong)) (UniProt P09992); assay: qHTS for Inhibitors of the Functional Ribonucleoprotein Complex (vRNP) of Lymphocytic Choriomeningitis Arenaviruses (LCMV): LCMV Primary Screen - GLuc reporter signal (AID 1347086; calls by dose curve; further: series mostly up to about 57 µM; nearly all actives have a fitted effect of over 70% in size)
[11] = qHTS of pediatric cancer cell lines to identify multiple opportunities for drug repurposing: Primary screen for TC32 cells (AID 1347089); further: nearly all actives have a fitted effect of over 60% in size
Outline: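 TC32 cells, 500-1,000/well in growth medium, compound-treated 48 h at 37 °C; viability from CellTiter-Glo luminescence. Primary screen: MIPE 11-point (0.78 nM–46 µM final), NPC 8-point (0.59 nM–46 µM final); confirmatory at 11-point dilutions.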

[12] = qHTS of pediatric cancer cell lines to identify multiple opportunities for drug repurposing: Primary screen for DAOY cells (AID 1347090); further: series mostly up to about 46 µM; nearly all actives have a fitted effect of over 55% in size
Outline: (§1)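 Eight- or eleven-point concentration series, 48 h treatment at 37 degrees C in growth media; readout CellTiter-Glo luminescence. Potency and efficacy were taken from the concentration-response curves.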

[13] = qHTS of pediatric cancer cell lines to identify multiple opportunities for drug repurposing: Primary screen for SJ-GBM2 cells (AID 1347091)
Outline: as §1

[14] = qHTS of pediatric cancer cell lines to identify multiple opportunities for drug repurposing: Primary screen for A673 cells (AID 1347092); further: nearly all actives have a fitted effect of over 45% in size
Outline: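 A673 cells (500-1,000 cells/well) were treated 48 hours at 37 degrees C with compounds at 11-point (0.78 nM to 46 µM) or 8-point (0.59 nM to 46 µM) dilutions. Viability read by CellTiter-Glo luminescence; concentration-response curves fitted.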

[15] = qHTS of pediatric cancer cell lines to identify multiple opportunities for drug repurposing: Primary screen for SK-N-MC cells (AID 1347093); further: series mostly up to about 46 µM
Outline: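 Metabolically active cells were quantified by ATP-dependent luminescence (CellTiter-Glo, 15 min at room temperature) following 48 h treatment. Cells had been plated at 500-1,000 per well and settled for 5 h beforehand.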

[16] = qHTS of pediatric cancer cell lines to identify multiple opportunities for drug repurposing: Primary screen for BT-37 cells (AID 1347094); further: series mostly up to about 57 µM
Outline: (§2)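 500-1,000 cells/well; 5 h pre-incubation 37 °C/5% CO2; compound pinned; 48 h; CellTiter-Glo, 15 min RT; luminescence. MIPE 11-pt from 0.78 nM, NPC 8-pt from 0.59 nM final. Bortezomib 2.3 µM final as positive control.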

[17] = qHTS of pediatric cancer cell lines to identify multiple opportunities for drug repurposing: Primary screen for NB-EBc1 cells (AID 1347095)
Outline: as §2

[18] = qHTS of pediatric cancer cell lines to identify multiple opportunities for drug repurposing: Primary screen for U-2 OS cells (AID 1347096); further: nearly all actives have a fitted effect of over 50% in size
Outline: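 Cells (500-1,000/well) in growth media were settled 5 h at 37 degrees C, then given compounds for 48 h. Viability was read as CellTiter-Glo luminescence. Primary runs used MIPE at 11 points (0.78 nM-46 µM) and NPC at 8 points (0.59 nM-46 µM); follow-ups used 11 points.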

[19] = qHTS of pediatric cancer cell lines to identify multiple opportunities for drug repurposing: Primary screen for SK-N-SH cells (AID 1347098);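 further: DMSO served as neutral control and bortezomib at 2.3 µM as positive control; nearly all actives have a fitted effect of over 65% in size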
Outline: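 Cells (500-1,000/well) rested 5 h, then received compounds for 48 h; metabolically active cells were measured by CellTiter-Glo luminescence. Final concentrations spanned up to 46 µM (MIPE, 11-point) or 0.59 nM-46 µM (NPC, 8-point) in primary screens, 11-point in follow-ups.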

[20] = qHTS of pediatric cancer cell lines to identify multiple opportunities for drug repurposing: Primary screen for Saos-2 cells (AID 1347097); further: nearly all actives have a fitted effect of over 40% in size
Outline: as §2

Measured: Potency

T1 sequence (P78324 whole entry, looked up): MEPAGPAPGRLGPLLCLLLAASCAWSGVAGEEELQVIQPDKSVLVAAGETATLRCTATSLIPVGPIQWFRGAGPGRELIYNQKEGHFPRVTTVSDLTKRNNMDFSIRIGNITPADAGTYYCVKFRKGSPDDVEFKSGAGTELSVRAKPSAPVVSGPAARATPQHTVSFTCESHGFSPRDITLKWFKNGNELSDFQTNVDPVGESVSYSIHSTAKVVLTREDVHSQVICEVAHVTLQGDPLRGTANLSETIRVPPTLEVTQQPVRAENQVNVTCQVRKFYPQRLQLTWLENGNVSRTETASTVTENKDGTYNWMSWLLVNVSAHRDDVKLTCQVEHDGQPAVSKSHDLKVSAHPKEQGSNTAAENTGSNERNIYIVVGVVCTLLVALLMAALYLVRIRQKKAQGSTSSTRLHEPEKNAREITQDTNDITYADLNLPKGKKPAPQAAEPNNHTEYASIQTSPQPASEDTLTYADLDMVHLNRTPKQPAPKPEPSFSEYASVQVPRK
T1 sequence (Q08722 whole entry, looked up): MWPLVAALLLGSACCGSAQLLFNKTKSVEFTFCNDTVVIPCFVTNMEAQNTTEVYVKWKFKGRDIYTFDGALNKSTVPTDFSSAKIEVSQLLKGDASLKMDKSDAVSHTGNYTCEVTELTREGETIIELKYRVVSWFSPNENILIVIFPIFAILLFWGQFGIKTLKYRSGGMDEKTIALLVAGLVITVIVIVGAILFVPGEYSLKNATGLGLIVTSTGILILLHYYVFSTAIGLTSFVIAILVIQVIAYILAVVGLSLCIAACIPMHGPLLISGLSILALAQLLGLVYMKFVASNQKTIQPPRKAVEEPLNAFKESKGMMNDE
Nucleoprotein (Lymphocytic choriomeningitis virus (strain Armstrong)), sequence (P09992 whole entry, looked up): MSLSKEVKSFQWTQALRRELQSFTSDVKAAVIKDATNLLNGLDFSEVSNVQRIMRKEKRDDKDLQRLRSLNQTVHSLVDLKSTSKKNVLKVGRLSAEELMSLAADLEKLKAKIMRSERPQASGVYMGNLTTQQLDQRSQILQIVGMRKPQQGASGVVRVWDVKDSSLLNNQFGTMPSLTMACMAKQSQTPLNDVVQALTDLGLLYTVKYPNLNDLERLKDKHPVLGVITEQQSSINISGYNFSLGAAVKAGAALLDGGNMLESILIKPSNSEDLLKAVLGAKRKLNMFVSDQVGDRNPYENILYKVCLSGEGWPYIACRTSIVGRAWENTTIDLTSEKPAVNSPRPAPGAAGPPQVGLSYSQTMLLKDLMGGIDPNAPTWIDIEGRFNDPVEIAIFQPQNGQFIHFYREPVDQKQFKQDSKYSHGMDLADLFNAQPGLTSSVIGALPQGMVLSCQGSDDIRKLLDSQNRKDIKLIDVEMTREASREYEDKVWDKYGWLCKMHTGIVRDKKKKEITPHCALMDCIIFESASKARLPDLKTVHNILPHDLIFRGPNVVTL
Atrial natriuretic peptide receptor 1 (Homo sapiens), sequence (P16066 whole entry, looked up): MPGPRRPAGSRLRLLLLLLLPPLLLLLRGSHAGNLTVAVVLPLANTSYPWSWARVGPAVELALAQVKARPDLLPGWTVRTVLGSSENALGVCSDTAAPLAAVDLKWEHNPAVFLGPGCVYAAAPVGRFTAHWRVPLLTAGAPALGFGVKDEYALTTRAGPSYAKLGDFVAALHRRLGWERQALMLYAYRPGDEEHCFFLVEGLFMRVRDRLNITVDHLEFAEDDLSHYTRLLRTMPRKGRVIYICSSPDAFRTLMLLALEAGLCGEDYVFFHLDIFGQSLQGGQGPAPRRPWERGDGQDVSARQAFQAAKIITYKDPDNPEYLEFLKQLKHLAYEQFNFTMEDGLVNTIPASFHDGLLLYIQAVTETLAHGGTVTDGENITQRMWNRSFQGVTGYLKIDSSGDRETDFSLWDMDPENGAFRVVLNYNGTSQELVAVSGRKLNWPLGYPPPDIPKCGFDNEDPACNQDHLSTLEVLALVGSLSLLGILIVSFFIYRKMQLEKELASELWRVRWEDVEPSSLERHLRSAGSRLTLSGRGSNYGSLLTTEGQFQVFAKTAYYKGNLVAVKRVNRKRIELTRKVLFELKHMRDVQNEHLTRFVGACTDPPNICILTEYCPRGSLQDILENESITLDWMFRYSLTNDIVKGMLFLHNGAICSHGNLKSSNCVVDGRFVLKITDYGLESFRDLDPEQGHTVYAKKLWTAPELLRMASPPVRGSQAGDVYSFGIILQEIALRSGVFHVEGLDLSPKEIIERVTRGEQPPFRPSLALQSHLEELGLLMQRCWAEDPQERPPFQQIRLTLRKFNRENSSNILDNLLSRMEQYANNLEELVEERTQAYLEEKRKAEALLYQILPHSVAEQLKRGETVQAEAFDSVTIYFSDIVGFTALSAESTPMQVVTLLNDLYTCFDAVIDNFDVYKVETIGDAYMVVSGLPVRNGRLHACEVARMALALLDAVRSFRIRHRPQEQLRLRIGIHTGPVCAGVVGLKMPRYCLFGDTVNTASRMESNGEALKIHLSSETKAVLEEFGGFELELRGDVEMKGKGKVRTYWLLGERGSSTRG
Parathyroid hormone/parathyroid hormone-related peptide receptor (Homo sapiens), sequence (Q03431 whole entry, looked up): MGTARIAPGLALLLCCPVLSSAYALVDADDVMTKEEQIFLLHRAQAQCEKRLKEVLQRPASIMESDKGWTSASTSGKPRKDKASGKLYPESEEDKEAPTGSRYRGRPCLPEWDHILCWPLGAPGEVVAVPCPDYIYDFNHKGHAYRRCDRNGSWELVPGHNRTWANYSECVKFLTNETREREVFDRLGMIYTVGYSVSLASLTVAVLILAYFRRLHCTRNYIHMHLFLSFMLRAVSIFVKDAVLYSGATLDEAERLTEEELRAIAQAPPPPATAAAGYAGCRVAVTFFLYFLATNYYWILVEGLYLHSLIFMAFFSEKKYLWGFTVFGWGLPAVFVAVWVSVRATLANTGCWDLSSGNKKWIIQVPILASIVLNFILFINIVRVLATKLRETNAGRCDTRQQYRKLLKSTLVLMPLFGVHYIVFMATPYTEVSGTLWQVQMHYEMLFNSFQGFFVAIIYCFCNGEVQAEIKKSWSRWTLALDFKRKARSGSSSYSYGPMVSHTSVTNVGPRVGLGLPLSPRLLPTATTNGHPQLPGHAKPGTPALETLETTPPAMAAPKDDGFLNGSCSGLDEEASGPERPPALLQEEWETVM

CCCN1CCC[C@@H]2Cc3nc(N)ncc3C[C@H]21
not listed: [20]
inactive: all other assays above

N[C@@H](Cc1ccc(Oc2cc(I)c(O)c(I)c2)c(I)c1)C(=O)O
not listed: [1] | [3] | [4] | [5] | [6] | [20]
inactive: all other assays above

CC[N+](CC)(CC)CC
not listed: [1] | [3] | [4] | [5] | [6]
inactive: all other assays above

CCOP(=S)(OCC)Oc1cc(C)nc(C(C)C)n1
not listed: [1] | [3] | [4] | [5] | [6] | [20]
inactive: all other assays above

CN(C)[C@@H]1C(=O)C(C(N)=O)=C(O)[C@@]2(O)C(=O)C3=C(O)c4c(O)cccc4[C@@](C)(O)[C@H]3C[C@@H]12
not listed: [1] | [3] | [4] | [5] | [6] | [16]
inactive: all other assays above

CC(C)NCC(O)c1ccccc1Cl (stereo unspecified)
not listed: [1] | [3] | [4] | [5] | [6]
inactive: all other assays above

N[C@@H]1C[C@H]1c1ccccc1
not listed: [1] | [3] | [4] | [5] | [6] | [20]
inactive: all other assays above

COC1(CS(=O)c2ccccc2)CCN(CCc2c[nH]c3ccc(F)cc23)CC1 (stereo unspecified)
not listed: [1] | [3] | [4] | [5] | [6] | [16] | [19]
inactive: all other assays above

Cc1ccc(-c2nc3ccc(C)cn3c2CC(=O)N(C)C)cc1
not listed: [1] | [3] | [4] | [5] | [6]
inactive: all other assays above

O=[N+]([O-])c1cc([As](=O)(O)O)ccc1O
not listed: [1] | [3] | [4] | [5] | [6] | [20]
inactive: all other assays above

O=C(O)c1ccc2[nH]cc(CCCCN3CC=C(c4ccccc4)CC3)c2c1
not listed: [1] | [3] | [4] | [5] | [6] | [17] | [20]
inactive: all other assays above

CC1NCCOC1c1ccccc1 (stereo unspecified)
not listed: [1] | [3] | [4] | [5] | [6] | [20]
inactive: all other assays above

Oc1ccccc1-c1ccccc1
not listed: [1] | [3] | [4] | [5] | [6] | [20]
inactive: all other assays above

FC(F)(F)c1cccc(C2=CCN(CCc3ccc4ccccc4c3)CC2)c1
not listed: [1] | [3] | [4] | [5] | [6]
inactive: all other assays above

CC1OC(C)OC(C)O1 (stereo unspecified)
not listed: [1] | [3] | [4] | [5] | [6]
inactive: all other assays above

C[C@]12CC[C@H]3[C@@H](CCC4=CC(=O)CC[C@@H]43)[C@@H]1CC[C@@H]2OC(=O)CCc1ccccc1
not listed: [1] | [3] | [4] | [5] | [6] | [20]
inactive: all other assays above

CCC(C(N)=O)N1CCCC1=O (stereo unspecified)
not listed: [1] | [3] | [4] | [5] | [6] | [20]
inactive: all other assays above
